# Reference: PubChem BioAssay (Tox21)
# Records with an inconclusive call do not appear. Values without a mark were called inactive. Activity calls are given as the source filed them. The call rests on the fitted dose curve; in most records, active means well fitted activation curve with a large enough effect in the repeat runs; inconclusive means weak or mixed curves, or effect the other way; inactive means no such curve, though single readings can be large or run the other way.
# Assay: qHTS assay to identify small molecule agonists of the estrogen related receptor signaling pathway with the pleiotropic PPARgamma coactivator (PGC) from Tox21 10K library (AID 1224842); further: nearly all actives have a fitted effect of over 15% in size
# Conditions: PGC/ERR reporter cell line, luciferase ONE-Glo, 18 h; series mostly up to 92.4 µM; activation: at the top concentration
# Text: National Center for Advancing Translational Sciences [NCATS] NIH Chemical Genomics Center [NCGC] U.S. Environmental Protection Agency [EPA] National Institutes of Environmental Health Sciences [NIEHS] National Toxicology Program [NTP] Assay overview: Estrogen related receptors (ERRs), the first orphan nuclear receptors discovered, play an important role in the control of cellular energy metabolism. ERRs are required for high-energy production in response to the environmental challenges. The pleiotropic PPARgamma coactivator (PGC) is a major partner of ERR and a key regulator in energy homeostasis. Together they have been implicated in the etiology of metabolic disorders such as Type 2 diabetes and metabolic syndrome. ERR-alpha was also identified as an adverse marker for breast cancer progression; ERR-alpha-positive tumors have a poor prognosis. To screen and to identify environmental compounds that perturb the PGC/ERR signaling pathways could provide valuable information for potential therapeutic or preventive measures in the treatment of metabolic disease. For identifying PGC/ERR agonists, PGC/ERR cell line (provided by NTP) has been used to screen Tox21 10K library.
# Assay Protocol Summary: The PGC/ERR cells were dispensed at 2,000 cells/5 ul/well in 1536-well white plates using a Multidrop dispenser. After the assay plates were incubated at a 37 C/5% CO2 incubator for 6 hours, 23 nL of compounds dissolved in DMSO, positive and negative controls or DMSO only was transferred to the assay plate by a pin tool. The plates were incubated at 37 C for 18 hours. 4 ul/well of One-Glo reagent was added into the assay plates using a Flying Reagent Dispenser. After 30-minute incubation at room temperature, the luminescence intensity in the plates was measured using a ViewLux plate reader.
# On the % scale 0 is the no-effect control and ±100 the full control effect; potency means the concentration at half of the fitted maximal effect.
SMILES,activation,Potency
O=C(O)CCc1ccccc1,0.613%,
CC[C@]1(O)C[C@@H]2CN(CCc3c([nH]c4ccccc34)[C@@](C(=O)OC)(c3cc4c(cc3OC)N(C)[C@H]3[C@@](O)(C(=O)OC)[C@H](OC(C)=O)[C@]5(CC)C=CCN6CC[C@]43[C@@H]65)C2)C1,-5.86% [at 42.5 µM],
Nc1cc(Cl)c(-c2cc(Cl)c(N)cc2Cl)cc1Cl,,inactive
C=CS(=O)(=O)O,-0.764%,
c1cc(C(c2ccc(OCC3CO3)cc2)C(c2ccc(OCC3CO3)cc2)c2ccc(OCC3CO3)cc2)ccc1OCC1CO1 (stereo not given),,inactive
CC(C)CCOC(=O)c1ccc(N(C)C)cc1,,10.6 µM (active)
Cc1cccc(O)c1C,,inactive
Cc1cccc([N+](=O)[O-])c1C(=O)O,1.25%,
CCCCN(CCO)CCCC,3.92%,
COc1cc(C(=S)N2CCOCC2)ccc1O,1.11% [at 42.5 µM],
OCCN1CCNCC1,,inactive
CCN1CCCC1CNC(=O)c1cc(S(=O)(=O)CC)c(N)cc1OC (stereo not given),3.31% [at 42.5 µM],
Cc1occc(=O)c1OC(=O)C(C)C,3.21%,
CN(C)c1ccc(C(=C2C=CC(=[N+](C)C)C=C2)c2ccccc2)cc1,,inactive
O=C(Nc1ccccc1SSc1ccccc1NC(=O)c1ccccc1)c1ccccc1,,inactive
NC(N)=NC(=O)Cc1c(Cl)cccc1Cl,-0.401% [at 42.5 µM],
C=CC(=O)OCCCCCCCC,1.21%,
CC(C)(O)CCC(C)(C)O,-1.64%,
COC(=O)[C@H]1[C@H]2C[C@@H]3c4[nH]c5cc(OC)ccc5c4CCN3C[C@H]2C[C@@H](OC(=O)c2cc(OC)c(OC)c(OC)c2)[C@@H]1OC,,inactive
NC(Cc1ccc(Cl)cc1)C(=O)O (stereo not given),0.108% [at 0.349 µM],

SMILES,activation,Potency
CCC(CO)(CO)COCC(CC)(CO)CO,0.545%,
N[C@@H]1CONC1=O,0.556% [at 42.5 µM],
CC(C)(C)c1ccccc1,-1.26%,
Cc1c(O)cccc1C(=O)N[C@@H](CSc1ccccc1)[C@H](O)CN1C[C@H]2CCCC[C@H]2C[C@H]1C(=O)NC(C)(C)C,,inactive
CC1COC(=O)O1 (stereo not given),,inactive
CCCCC/C=C/CC1CC(=O)OC1=O (stereo not given),1.56%,
CN1C(=O)c2ccc([N+](=O)[O-])cc2C1=O,2.59%,
O=Nc1ccc(Nc2ccccc2)cc1,,9.69 µM (active)
BrC1CCC(Br)C(Br)CCC(Br)C(Br)CCC1Br (stereo not given),,inactive
CCOC(=O)C(C)C(C)=O (stereo not given),-0.373%,
CCOc1ccc2c(c1)C(C)=CC(C)(C)N2,,inactive
CCn1cc(C(=O)O)c(=O)c2cc(F)c(N3CCNC(C)C3)c(F)c21 (stereo not given),0.758% [at 42.5 µM],
C#CC(C)(CC)OC(=O)c1ccccc1C(=O)O (stereo not given),4.1% [at 42.5 µM],
Oc1c(Cl)cc(Cl)cc1Sc1cc(Cl)cc(Cl)c1O,,inactive
CCCCCC(=O)O[C@]1(C(C)=O)CC[C@H]2[C@@H]3CCC4=CC(=O)CC[C@]4(C)[C@H]3CC[C@@]21C,,inactive
C[N+]1([O-])CCOCC1,0.599%,
Cc1cc(C2(c3cc(C)c(O)cc3C)OS(=O)(=O)c3ccccc32)c(C)cc1O,,inactive
OCC(CO)N[C@H]1C[C@](O)(CO)[C@@H](O)[C@H](O)[C@H]1O,0.529% [at 42.5 µM],
CC(C)(c1ccccc1)c1ccc(Nc2ccc(C(C)(C)c3ccccc3)cc2)cc1,-10.1%,
CO[Si](OC)(OC)c1ccccc1,0.502%,
